Screening results as filed in PubChem BioAssay.
An excerpt weighted towards active compounds, which were near 3% of everything screened.
Mtb BioA inh – inhibitors of Mycobacterium tuberculosis BioA enzyme; AID 602481; purified M. tuberculosis BioA enzyme, plate reader; inhibition, % at 9.99 µM; actives 0.096% (n = 360,000); in the data active = inhibition above about 40%
FBA Mtb inh – Mtb fructose-bisphosphate aldolase inhibition; actives 2.3% (n = 360,000); AID 588726; purified M. tuberculosis FBA, fluorescence read-out; inhibition, % at 1 µM; in the data active = inhibition above about 27%
Target sequence (P9WQA3 whole entry, looked up): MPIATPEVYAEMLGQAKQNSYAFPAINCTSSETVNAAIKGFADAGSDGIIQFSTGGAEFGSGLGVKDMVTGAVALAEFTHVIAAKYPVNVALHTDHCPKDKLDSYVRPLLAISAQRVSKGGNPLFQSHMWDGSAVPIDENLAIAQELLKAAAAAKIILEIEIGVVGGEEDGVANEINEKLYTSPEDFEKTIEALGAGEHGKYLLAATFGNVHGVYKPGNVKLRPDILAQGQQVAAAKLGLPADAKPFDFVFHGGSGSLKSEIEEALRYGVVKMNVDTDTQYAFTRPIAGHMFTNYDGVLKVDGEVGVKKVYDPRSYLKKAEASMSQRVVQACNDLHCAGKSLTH
GDH-TPI inh – inhibits GDH-TPI coupling enzymes, artifact for Mtb FBA screen; GDH-TPI coupled enzyme counterscreen, NADH absorbance; inhibition, % at 4.8 µM; actives 1.2% (n = 360,000); AID 588335; in the data active = inhibition above about 30%
BH1578 lux ind – inducers of Vibrio cholerae quorum light production without autoinducers; V. cholerae BH1578 lux reporter, luminescence, 6 h; activation, % at 18.7 µM; actives 0.16% (n = 350,000); AID 588436; in the data active = activation mostly above about 9.7%, no sharp cut-off
Of the large screens only hits and unclear results are named; the others gave an inactive call.

CCCCCC(=O)C(=O)c1ccc(O)cc1O	GDH-TPI inh 46.4
CCCc1cc(C(=O)Cc2nc3ccccc3s2)c(O)cc1O	GDH-TPI inh 38 (no result: Mtb BioA inh)
Oc1ccc(/C=N\Nc2nncc(-c3ccccc3)n2)cc1	GDH-TPI inh 40
COCCCNC(=O)Cn1cc(/C=C(\C#N)C(=O)NC2CCCC2)c2ccccc21	GDH-TPI inh 33
CCN(CC)Cc1c(O)ccc2c(=O)c(-c3ccc(Cl)cc3)coc12	FBA Mtb inh 43
Cn1c(=O)c2cc(NC(=O)CC(C)(C)C)ccc2n1-c1ccccc1F	FBA Mtb inh 173.7
Cc1nc2ccccn2c(=O)c1NC(=O)c1ccco1	none
Cc1oc2c(CN3CCCCC3)c(O)ccc2c(=O)c1-c1ccc(Br)cc1	FBA Mtb inh 129.8, GDH-TPI inh 33.0
Cn1c(CC(=O)NNC(=O)c2cccnc2)nc2ccccc21	BH1578 lux ind 20
CCC(=O)N(C)C[C@@H]1Oc2cc(C#CCOC)ccc2S(=O)(=O)N([C@@H](C)CO)C[C@H]1C	none (no result: FBA Mtb inh, GDH-TPI inh, BH1578 lux ind)
COCC(=O)N/N=C(\C)CC(=O)Nc1ccccc1C(N)=O	FBA Mtb inh 55
CCCc1cc(=O)oc2cc(C)cc(OCC(=O)NC3CCN(Cc4ccccc4)CC3)c12	none
CN(C)C=Nc1ccc2nn(-c3ccccc3)nc2c1	FBA Mtb inh 176.6 (no result: Mtb BioA inh)
CCN1CCN(c2oc(COc3ccc(Cl)cc3)nc2C#N)CC1	none
CCCN1C[C@@H](C)[C@@H](OC)CN(C)C(=O)c2ccc(NC(=O)C3CC3)cc2OC[C@@H]1C	none (no result: FBA Mtb inh, GDH-TPI inh, BH1578 lux ind)
CN1/C(=C\C=Nc2cc(S(=O)(=O)N3CCOCC3)ccc2N2CCOCC2)C(C)(C)c2ccccc21	GDH-TPI inh 41 (no result: Mtb BioA inh)
COc1ccc(NC(=O)Nc2ccc3c(c2)C(=O)N(C)C[C@@H](OC)[C@H](C)CN[C@@H](C)CO3)cc1	none (no result: FBA Mtb inh, GDH-TPI inh, BH1578 lux ind)
CC(C)CC#Cc1cnc2c(c1)C(=O)N([C@@H](C)CO)C[C@@H](C)[C@H](CN(C)C(=O)c1ccccc1F)O2	none (no result: FBA Mtb inh, GDH-TPI inh, BH1578 lux ind)
CCn1c(=S)sc2c(=O)[nH]c(SCC(=O)Nc3cc(OC)ccc3OC)nc21	GDH-TPI inh 34
O=C1N/C(=N/S(=O)(=O)c2ccccc2)S/C1=C/c1cccnc1	GDH-TPI inh 33
CCCCn1nc2cc(C(=O)NCc3ccc(C(F)(F)F)cc3C(F)(F)F)ccc2c1OCC	none
O=C1C2C3C=CC(C4CC34)C2C(=O)N1/N=C/c1ccc(-c2ccc(F)cc2[N+](=O)[O-])o1 (centres undefined)	GDH-TPI inh 32
CCC(=O)N(C)C[C@H]1Oc2cc(-c3cncnc3)ccc2S(=O)(=O)N([C@@H](C)CO)C[C@H]1C	none (no result: FBA Mtb inh, GDH-TPI inh, BH1578 lux ind)
CS(=O)(=O)Nc1ccc(C2=NN(C(=O)CCCC(=O)O)C(c3cccs3)C2)cc1 (centres undefined)	FBA Mtb inh active
N#Cc1nc(-c2cccs2)oc1NCC1CCCO1 (centres undefined)	FBA Mtb inh active
O=C(/C=C/c1ccc(F)cc1)Nc1ccc(S(=O)(=O)Nc2ncccn2)cc1	GDH-TPI inh 32.9 (no result: Mtb BioA inh)
C[C@H](NC(=O)C[C@H]1C[C@@H]2c3cc(NC(=O)Nc4ccc(C(F)(F)F)cc4)ccc3O[C@@H]2[C@H](CO)O1)c1ccccc1	none (no result: FBA Mtb inh, GDH-TPI inh, BH1578 lux ind)
CCC(=O)N(C)C[C@@H]1Oc2ncc(-c3ccccc3F)cc2C(=O)N([C@H](C)CO)C[C@@H]1C	none (no result: FBA Mtb inh, GDH-TPI inh, BH1578 lux ind)
O=C(COC(=O)c1ccccc1Cl)NCc1cccs1	none
COc1cc(/C=N/NC(=O)c2nc3ccccn3c2C)cc(OC)c1O	none (no result: Mtb BioA inh)
COC(=O)Cc1c(C)c2ccc(OCc3nn[nH]n3)cc2oc1=O	FBA Mtb inh 189
COc1ccc(S(=O)(=O)/C(C#N)=C/Nc2ccc(NC(C)=O)cc2)cc1	GDH-TPI inh 31
CCN=C1Cn2c(nc3scc(-c4ccccc4)c3c2=O)CN1CC	BH1578 lux ind 17
COc1ccc(C#Cc2ccc3c(c2)[C@@H]2[C@@H](CCN2C(=O)c2ccncc2)[C@@H](CO)N3C)cc1	none (no result: FBA Mtb inh, GDH-TPI inh, BH1578 lux ind)
CCOC(=O)C(C)Sc1nnc2c3ccccc3n(C)c2n1 (centres undefined)	GDH-TPI inh 32
Cc1cccc(NC(=O)c2cnc3sccn3c2=O)c1	none (no result: BH1578 lux ind)
O=C(CN1C(=O)S/C(=C\c2ccc(F)cc2)C1=O)NC1C=CS(=O)(=O)C1 (centres undefined)	GDH-TPI inh 33
COc1ccc(NC(=O)CSc2nncn2C)cc1OC	BH1578 lux ind 17
COc1ccc(S(=O)(=O)N(C)C[C@H]2Oc3ccc(NS(=O)(=O)c4ccc(C)cc4)cc3CC(=O)N([C@H](C)CO)C[C@@H]2C)cc1	none (no result: FBA Mtb inh, GDH-TPI inh, BH1578 lux ind)
CCc1cc(=O)oc2cc(C)cc(OCc3nn[nH]n3)c12	FBA Mtb inh 119
O=C(C[C@H]1C=C[C@H](NC(=O)Nc2ccc3c(c2)OCO3)[C@@H](CO)O1)NCc1ccc(F)cc1	none (no result: FBA Mtb inh, GDH-TPI inh, BH1578 lux ind)
C[C@@H]1CN([C@H](C)CO)S(=O)(=O)c2ccc(C#C[C@@H](C)O)cc2O[C@@H]1CN(C)C(=O)CN(C)C	none (no result: FBA Mtb inh, GDH-TPI inh, BH1578 lux ind)
Cc1ccc(-c2ccc3c(c2)O[C@H](CN(C)C(=O)C2CC2)[C@H](C)CN([C@H](C)CO)S3(=O)=O)cc1	none (no result: FBA Mtb inh, GDH-TPI inh, BH1578 lux ind)
Cc1ccc(C)c(NC(=O)/C(C#N)=C/c2ccc[nH]2)c1	GDH-TPI inh 31.3
CC(=O)Nc1ccc(C(C#N)=Cc2ccc(N(C)CCC#N)cc2)cc1	GDH-TPI inh 31
COCCNc1oc(/C=C/c2ccccc2)nc1C#N	none (no result: Mtb BioA inh, FBA Mtb inh)
COc1cc(/C=N/NC(=S)Nc2cccc(C(=O)O)c2)cc(OC)c1OC	GDH-TPI inh 41
COc1ccc(-c2nc(-c3ccccc3)c(-c3cc([N+](=O)[O-])ccc3C)[nH]2)cc1O	none
CCN1CCCC1CNC(=O)c1ccc2c(c1)NC(=O)/C(=C\c1ccc(OC)c(OC)c1)S2 (centres undefined)	GDH-TPI inh 31.3
Nc1nc(NCCOCCO)nc(NCC2CCCO2)c1[N+](=O)[O-] (centres undefined)	GDH-TPI inh 43 (no result: Mtb BioA inh)
O=C(NCc1cccs1)c1cccn2c(=O)c3sccc3nc12	GDH-TPI inh 31 (no result: Mtb BioA inh)
O=C(C[C@H]1CC[C@@H]2[C@H](COC[C@@H](O)CN2S(=O)(=O)c2ccc(F)cc2)O1)N[C@H]1CCN(Cc2ccccc2)C1	none (no result: FBA Mtb inh, GDH-TPI inh, BH1578 lux ind)
Cc1c(C(=O)N/N=C/c2ccc(N3CCOCC3)cc2)nc2ccccn12	GDH-TPI inh 31 (no result: Mtb BioA inh)
CC(C)NC(=O)N(C)C[C@@H]1Oc2ccc(NS(=O)(=O)c3cn(C)cn3)cc2C(=O)N([C@H](C)CO)C[C@@H]1C	none (no result: FBA Mtb inh, GDH-TPI inh, BH1578 lux ind)
CCc1cc(=O)oc2c3c(cc(OCC(=O)NCCCCCC(=O)O)c12)OC(C)(C)CC3	FBA Mtb inh active
CCC1(C)Cc2ccccc2-c2nc(NCCCO)[nH]c(=O)c21 (centres undefined)	FBA Mtb inh 140.3 (no result: Mtb BioA inh)
COc1ccc(CN(C)C[C@@H]2Oc3ccc(NC(=O)C4CC4)cc3CC(=O)N([C@@H](C)CO)C[C@@H]2C)cc1	none (no result: FBA Mtb inh, GDH-TPI inh, BH1578 lux ind)
CCOc1ccccc1N1CCN(Cc2cn[nH]c2-c2ccc(F)cc2)CC1	FBA Mtb inh 31 (no result: Mtb BioA inh)
O=C(CSc1nnc(CNC(=O)c2cccs2)o1)NC1CCCCC1	BH1578 lux ind 15
CCN(CC)c1ccc(C=Nc2ccccc2)c(O)c1	GDH-TPI inh 33.6
Cc1ccc2nc(-c3cccc(N)c3)[nH]c2c1	FBA Mtb inh 137
NC(=O)c1ccccc1N/C=C/C(=O)c1ccc(F)cc1	none
CC1=CC(c2ccccc2)n2nc(N3C(=O)c4ccccc4C3=O)nc2N1 (centres undefined)	FBA Mtb inh 30.1
Cc1cc(=O)n2[nH]c(-c3ccc(C(C)(C)C)cc3)cc2n1	FBA Mtb inh 35.9
COc1cc(/C=N/NC(=S)NC2CC3CCC2C3)ccc1O (centres undefined)	GDH-TPI inh 52.4
Cn1c(C(=O)N2CCc3ccccc3C2)cc2c(=O)n3ccccc3nc21	FBA Mtb inh 73
Cc1ccc(N=Nc2c(N)nn3c(C)cc(C)nc23)cc1	GDH-TPI inh 40
CCCc1cc(=O)oc2c(C)c3occ(C)c3cc12	BH1578 lux ind 23
